Laboratory results reported in PubChem BioAssay AID449 (The Scripps Research Institute Molecular Screening Center, 2006).
Screen size: about 56,000 compounds; about 320 (0.57%) were called active.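 How the source made its calls: active means activation above a cutoff set at the mean activation of all tested compounds plus 3 SD (cut at about 54% in these data); inactive means the rest, inconclusive results apart.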 The list comes from a sample in which actives are over-represented; it also holds similar structures and randomly drawn compounds.

Target: Sphingosine 1-phosphate receptor 1 (Homo sapiens) (UniProt P21453)
Assay: activation or potentiation of human S1P1 signaling – cell-based, primary and confirmation screens, CRE-bla reporter, primary screen (AID 449);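 further: forskolin at 4 µM as EC80 and the EC20 agonist is SEW2871; 100% = SEW2871 at its EC100 plus forskolin at EC80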
Settings: S1P1 CRE-bla cells, forskolin, beta-lactamase FRET, potentiator mode, at 9.5 µM, stronger effect = higher value, 100% = saturating reference agonist, 0% = basal, S1P1 agonist co-added at EC20, 2 nM
[1] = measured here: confirmation screen, triplicate average

Sphingosine 1-phosphate receptor 1 (Homo sapiens), sequence (P21453 whole entry, looked up): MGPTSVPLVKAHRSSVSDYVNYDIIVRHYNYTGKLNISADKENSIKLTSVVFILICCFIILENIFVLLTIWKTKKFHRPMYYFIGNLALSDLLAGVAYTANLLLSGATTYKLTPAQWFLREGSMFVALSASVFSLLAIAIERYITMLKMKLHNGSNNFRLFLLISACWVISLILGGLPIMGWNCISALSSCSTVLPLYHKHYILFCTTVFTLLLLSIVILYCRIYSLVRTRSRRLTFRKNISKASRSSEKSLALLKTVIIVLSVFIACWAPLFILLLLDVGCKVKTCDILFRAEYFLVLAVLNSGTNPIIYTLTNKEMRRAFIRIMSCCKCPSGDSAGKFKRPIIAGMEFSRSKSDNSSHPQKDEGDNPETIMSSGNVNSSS

Structure (SMILES)	activation	activation [1]
COc1ccc(-n2nnc3c(=O)n(CC(=O)N4CCC(Cc5ccccc5)CC4)cnc32)cc1	18.2% (inactive)	–
O=S(N1CCCCCC1)C12CC3CC(CC(C3)C1)C2 (centres undefined)	-13.3% (inactive)	–
CCOC(=O)c1sc(/N=C/Nc2nc(C)c(C(=O)OCC)s2)nc1C	11.8% (inactive)	–
Cn1c(=NC(=O)C2CC2)sc2cc(F)cc(F)c21	0.7% (inactive)	–
CCOC(=O)C1C(=O)NC(N2CCN(c3ccccc3)CC2)=NC1c1ccco1 (centres undefined)	-4.8% (inactive)	–
CN(C)c1ccnc2sc3c(=O)n(Cc4ccccc4)cnc3c12	75.3% (active)	84.4%
COC(=O)c1sc(NC(=O)c2csc3c2CCCC3)nc1C	8.7% (inactive)	–
Fc1ccc2[nH]c3c(N4CCN(Cc5ccc6c(c5)OCO6)CC4)ncnc3c2c1	106% (active)	116%
CSCCC(NC(=O)c1ccc(=O)n(C)n1)c1nc2ccccc2[nH]1 (centres undefined)	-17.6% (inactive)	–
CC[C@H]1CN2CCc3cc(OC)c(OC)cc3[C@@H]2C[C@@H]1C[C@H]1NCCc2cc(OC)c(OC)cc21	131% (active)	101%
Cc1nnc(SCC(N)=O)n1CC1CCCO1 (centres undefined)	-8.7% (inactive)	–
CN1C(=O)CC(N2CCN(c3ccccn3)CC2)C1=O (centres undefined)	-14.2% (inactive)	–
Cc1cc(C)nc(NC(=O)Nc2ccccc2C(F)(F)F)n1	-24.3% (inactive)	–
CSc1nnc(CNC(=O)c2ccccc2)n1-c1ccc(F)cc1	-11.1% (inactive)	–
O=C(OCCO)c1cc(Cl)c(C(=O)OCCO)cc1Cl	-15.8% (inactive)	–
COc1ccc(-c2ccc(-c3noc(-c4ccncc4)n3)c(OC)n2)cc1	-6.8% (inactive)	–
O=C(NCCN1C(=O)C2C3C=CC(C3)C2C1=O)Nc1ccccn1 (centres undefined)	1.7% (inactive)	–
Cn1c2c(c(=O)n(C)c1=O)CN(Cc1ccco1)CN2	-5.4% (inactive)	–
COC(=O)c1cc(C(=O)CSc2nc(C)cc(C)n2)ccc1O	-13.3% (inactive)	–
CCC1(C)N(O)C(C)(C)C(c2ccc(OC)cc2)=[N+]1[O-] (centres undefined)	-9.9% (inactive)	–
CC(C)OCCCNc1ncnc2c1[nH]c1ccc(F)cc12	91.1% (active)	110%
O=C1c2ccccc2C(O)N1Cc1ccccc1Cl (centres undefined)	15.2% (inactive)	–
O=C(Cn1cnc2c(cnn2-c2ccc(F)cc2)c1=O)NCCc1ccccc1	-3.5% (inactive)	–
Cc1cccc(CC(=O)Nc2c3c(nn2-c2cccc(Cl)c2)CS(=O)C3)c1 (centres undefined)	26.1% (inactive)	–

Structure (SMILES)	activation	activation [1]
CCc1ccccc1NC(=O)c1cccs1	-18.1% (inactive)	–
COCCn1nnnc1C(c1ccccc1Cl)N1CCN(c2ccccc2OC)CC1 (centres undefined)	-15.5% (inactive)	–
O=C1CCCN1CCCNc1ncnc2c1[nH]c1ccccc12	6.8% (inactive)	–
CCc1cc(=O)oc2cc(OCC(=O)N3CCCc4ccccc43)ccc12	-15.5% (inactive)	–
COc1cc(=O)[nH]c(=O)n1C(=O)Cc1ccccc1	-7.8% (inactive)	–
CN1CCN(c2cc(=O)n(-c3ccc(Cl)cc3)c(=O)[nH]2)CC1	-1.5% (inactive)	–
CCCOC(=O)CC1C(=O)NCCN1Cc1ccc(F)cc1 (centres undefined)	-20.1% (inactive)	–
CCCOc1ccc(-c2nc(N)n[nH]2)cc1	5.2% (inactive)	–
CCN(Cc1cc2cc(C)ccc2[nH]c1=O)S(=O)(=O)c1ccccc1	26.9% (inactive)	–
COC(=O)C(C)n1cnc2c(nnn2-c2cccc(Cl)c2)c1=O (centres undefined)	-14.1% (inactive)	–
CNC(=O)c1c(NC(=O)c2ccc(S(=O)(=O)N3CCOCC3)cc2)sc2c1CCC2	-19.6% (inactive)	–
COc1ccc(-n2nc3c(c2NC(=O)Cc2cccc(C)c2)CS(=O)C3)cc1 (centres undefined)	-1.3% (inactive)	–
CCSC1(SCC)N=C(N)C2(C#N)C(c3ccccc3)NC(C)=CC12C#N (centres undefined)	2.3% (inactive)	–
COC(=O)c1c(NC(=O)CCN2CCOCC2)sc2c1CCCC2	-4.7% (inactive)	–
O=C(c1cccs1)N1CCCC(c2nc(-c3ccc(F)cc3)no2)C1 (centres undefined)	22.8% (inactive)	–
CC1CCCN(Cc2nc3c(c(=O)n(C)c(=O)n3C)n2Cc2cccc3ccccc23)C1 (centres undefined)	10.7% (inactive)	–
CCOC(=O)C1CCN(c2ncnc3c2oc2ccc(Br)cc23)CC1	3.6% (inactive)	–
Fc1ccc2nc(N3CCCCC3)sc2c1	-23.5% (inactive)	–
Cc1nc(C)c(C(=O)Nc2cccc(C)c2C)o1	-15.9% (inactive)	–
CC(NC(=O)c1ccc(Cl)cc1)C(=O)N1CCCCC1 (centres undefined)	-2% (inactive)	–
Cc1cccc(-c2noc(-c3ccc(F)cc3)n2)c1	1% (inactive)	–
Cc1c2cn[nH]c(=O)c2c(C)n1Cc1ccc(F)cc1	-6.4% (inactive)	–
CCOC(=O)CSC1=C(C#N)C(c2sccc2C)CC(=O)N1 (centres undefined)	-11.6% (inactive)	–
COc1ccc(OC)c2c1sc(=NC(=O)CN1C(=O)CCC1=O)n2C	-15.9% (inactive)	–

Structure (SMILES)	activation	activation [1]
CCC(C(=O)Nc1ncccn1)(C(F)(F)F)C(F)(F)F	-4.8% (inactive)	–
COC(=O)c1c(-c2ccc(C)cc2)csc1N	23% (inactive)	–
O=C(NCc1ccc(Cl)c(Cl)c1)c1cccnc1	10.2% (inactive)	–
Cc1cc(OCCN2CCCC2)ccc1C(C)C	-14.6% (inactive)	–
Nc1nnc(C2CCCC2)s1	-4.9% (inactive)	–
Cc1ccc(C2c3c(oc4ccc(C)cc4c3=O)C(=O)N2CCCN2CCOCC2)cc1 (centres undefined)	3.6% (inactive)	–
COc1ccc(C(=O)Nc2nncs2)c(OC)c1	-24% (inactive)	–
COc1cc(-c2nc(-c3ccncc3)no2)cc(OC)c1OC	-7% (inactive)	–
COc1ccccc1-n1nnnc1S(=O)(=O)Cc1ccc(Cl)cc1	89.3% (active)	76%
COc1ccccc1NC1=NC2(CCCC2)N=C(N)N1	5.5% (inactive)	–
CCOC(=O)N1CCN(C(=O)C2CCN(c3ncnc4c3sc3cccc(F)c34)CC2)CC1	96.6% (active)	78.6%
CS(=O)(=O)N(Cc1nc2sc3c(c2c(=O)[nH]1)CCCC3)C1CCCCC1	-3.8% (inactive)	–
FC(F)(F)c1cc(-c2ccco2)nc(N2CCOCC2)n1	-22.2% (inactive)	–
COc1ccc(C(=O)Nc2cccnc2)cc1C(=O)Nc1cccnc1	5.6% (inactive)	–
COc1ccc(CC(=O)n2nc(-c3cccnc3)nc2N)cc1	2.4% (inactive)	–
Cc1ccccc1Cn1c(=O)[nH]c2ccccc21	1% (inactive)	–
CC1(C)CC(=O)C2=C(C1)NCN(CCCN1CCOCC1)C2	-12.5% (inactive)	–
CC1Cc2ccccc2N1C(=O)CSc1nnc(-c2ccc(S(=O)(=O)N3CCCCC3)cc2)o1 (centres undefined)	-18.5% (inactive)	–
COc1ccc(-c2noc(-c3cccc(OC)c3OC)n2)cc1OC	84.3% (active)	77.6%
COc1ccc(OC)c2sc(NC(=O)C3COc4ccccc4O3)nc12 (centres undefined)	-1.3% (inactive)	–
CN1CCN(c2ccc(NC(=O)COc3ccc(Cl)cc3Cl)cc2)CC1	-9.3% (inactive)	–
Cc1noc(C)c1C(=O)OCC(=O)/C=C1\N(C)c2ccccc2C1(C)C	-18.5% (inactive)	–
CN(CCCC(=O)Nc1nccs1)S(=O)(=O)c1ccc(Cl)cc1	20.6% (inactive)	–
COc1nc(NCc2ccc(Cl)cc2)nc(OC)n1	-7.3% (inactive)	–

Structure (SMILES)	activation	activation [1]
COc1ccc(-c2c(C)nn3c(N4CCC(C(=O)N5CCCCC5)CC4)cc(C)nc23)cc1OC	-7.7% (inactive)	–
CC(C)(C)Nc1c(N)c(=O)oc2ccccc12	9.1% (inactive)	–
NC(=O)c1ccsc1NC(=O)c1ccco1	1% (inactive)	–
Cn1cc(S(=O)(=O)N2CCC(Cc3ccccc3)CC2)c(=O)n(C)c1=O	-8.3% (inactive)	–
Cc1cccc(NC(=O)COc2ccccc2C)n1	15.3% (inactive)	–
O=c1c2ccccc2oc2nc3n(c(=O)c12)CCCS3	-24.6% (inactive)	–
CC(C)OC(=O)c1sc2nc3c(cc2c1N)C(=O)CCC3	-1.6% (inactive)	–
COc1ccccc1-n1c(CNC(=O)c2ccccc2)nnc1SCC(=O)Nc1nnc(C)s1	-0.9% (inactive)	–
O=P(c1cccs1)(c1cccs1)c1cccs1	-23.6% (inactive)	–
COc1ccc(OC)c(CNC(=O)CCc2nc(-c3cccs3)no2)c1	9.5% (inactive)	–
CCCC(=O)N1c2ccccc2NC2=C(C(=O)CCC2)C1c1ccc(F)cc1 (centres undefined)	-9.6% (inactive)	–
COc1ccc(CCNc2ncnc3nc[nH]c23)cc1OC	-11.4% (inactive)	–
CC(=O)Nc1ccc(S(=O)(=O)N2CCN(C3CCCCCCC3)CC2)cc1	-11.9% (inactive)	–
Cc1cc(N2CCN(Cc3ccc4c(c3)OCO4)CC2)n2ncnc2n1	3.4% (inactive)	–
C=CCOc1nc2c(c(=O)n(C)c(=O)n2C)n1Cc1ccc(Cl)cc1Cl	2.7% (inactive)	–
CN(C)/C=C1/C(=O)Nc2ccccc21	-14.3% (inactive)	–
O=C(Cc1cccs1)N1CCCC(c2nc(-c3ccc(S(=O)(=O)N4CCCC4)cc3)no2)C1 (centres undefined)	18.8% (inactive)	–
CC(C)Oc1ccc(C(=O)Nc2cc(=O)n(C)c(=O)n2C)cc1	-4.5% (inactive)	–
COc1ccc(-n2c(C)cc(C(=O)CSc3nnc(-c4cccs4)o3)c2C)cc1	114% (active)	111%
CC(C)(C)NC(=O)C(c1ccco1)N(Cc1ccc2c(c1)OCO2)C(=O)Cn1nnc2ccccc21 (centres undefined)	11.2% (inactive)	–
COc1ccc(CCNC(=O)c2ccco2)cc1	-9.8% (inactive)	–
CCCOC(=O)c1cc2ccccc2oc1=O	-2.5% (inactive)	–
Cc1ccc(-c2nc(CS(=O)CC(=O)N3CCN(c4ncccn4)CC3)c(C)o2)cc1 (centres undefined)	-2.4% (inactive)	–
CC12COC3(C(=O)Nc4ccc(Cl)cn4)CC1CCC32C (centres undefined)	-10.8% (inactive)	–
